# Data from PubChem BioAssay (Tox21).
# Records with an inconclusive call do not appear. Where a call stands in place of a potency, no number is given. Some compounds were tested as several samples or in several runs, with calls that do not always agree. Active and inactive are the calls of the source. Calls follow the shape of the full dose curve.
# Target: 5-hydroxytryptamine receptor 2A (Homo sapiens) (UniProt P28223)
# Experiment: 5-hydroxytryptamine receptor 2A (HTR2A) small molecule antagonists, cell-based qHTS assay (AID 1963586); also: nearly all actives have a fitted effect of over 45% in size
# Conditions: HTR2A-CHO cells, DOI-induced calcium flux, fluorescence; series mostly up to 61.5 µM; activity, negative = inhibition: at the top concentration
# From the text: National Center for Advancing Translational Sciences [NCATS]
# Division of Preclinical Innovation [DPI]
# U.S. Environmental Protection Agency [EPA]
# National Institutes of Environmental Health Sciences [NIEHS]
# National Toxicology Program [NTP]
# U.S. Food and Drug Administration [FDA]
# The HTR2A receptor is a subtype of the 5-HT2 receptor that belongs to the serotonin receptor family and is a G protein-coupled receptor (GPCR). The HTR2A-CHO cell line stably expressing human 5-hydroxytryptamine receptor 2A (HTR2A) can be used for screening antagonists of interactions between 5-HT2 and its ligands. The HTR2A-CHO calcium flux assay is a homogeneous fluorescence-based assay for detecting the intracellular calcium level using FDSS kinetic plate reader system.
# Tox21 Assay Protocol Summary:
# HTR2A-CHO cells were dispensed at 2000 cells/3uL/well in 1536-well black-clear bottom plates using a Multidrop Dispenser. After the assay plates were incubated at a 37 C/5% CO2 incubator for 18 h, 3 uL of Dye Loading Buffer was transferred to the assay plate by a Flying Reagent Dispenser. The assay plates were incubated at 37 C for 1h. For antagonist mode, 23 nL of compounds dissolved in DMSO, positive controls or DMSO only was transferred to the assay plate by a pin tool. After 5 min incubation at room temperature, 1.5 uL of 4-Iodo-2,5-dimethoxy-alpha-methylbenzeneethanamine hydrochloride (DOI) at 4nM was added to each well. The fluorescence intensity in the plates was measured using FDSS 7000EX kinetic plate reader for 3 min at 1 sec intervals.
# Potency is read from the fitted curve at half-maximal effect.
# Chain of 5-hydroxytryptamine receptor 2A (Homo sapiens) (P28223 whole entry, looked up): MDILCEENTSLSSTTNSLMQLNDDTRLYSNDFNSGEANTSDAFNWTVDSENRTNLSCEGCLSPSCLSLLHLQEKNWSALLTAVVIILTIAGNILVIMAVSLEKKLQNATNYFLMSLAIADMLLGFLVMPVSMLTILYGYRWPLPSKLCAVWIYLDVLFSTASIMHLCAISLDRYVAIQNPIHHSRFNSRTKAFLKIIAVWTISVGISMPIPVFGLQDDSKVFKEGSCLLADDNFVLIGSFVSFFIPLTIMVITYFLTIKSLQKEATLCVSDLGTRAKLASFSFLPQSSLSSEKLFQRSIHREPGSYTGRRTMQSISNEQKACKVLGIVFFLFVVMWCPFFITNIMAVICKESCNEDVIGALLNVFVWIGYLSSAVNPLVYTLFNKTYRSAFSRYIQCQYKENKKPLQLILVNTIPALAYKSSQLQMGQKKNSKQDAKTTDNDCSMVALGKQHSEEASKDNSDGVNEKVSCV
SMILES,Potency,"activity, negative = inhibition"
O=C(NC(=O)c1c(F)cccc1F)Nc1ccc(Cl)cc1,inactive,–
CCC/C=N/O,inactive,–
O=c1nc(O)n(Cl)c(=O)n1Cl,inactive,–
CC(C)Nc1nc(Cl)nc(NC(C)C)n1,inactive,–
CC[n+]1c(-c2ccccc2)c2cc(N)ccc2c2ccc(N)cc21,–,-9.24% (inactive)
CCCCCCC1CCOC1=O (stereo not given),–,-8.6% (inactive)
COC(=O)c1ccccc1CS(=O)(=O)NC(=O)Nc1nc(OC)cc(OC)n1,–,34.5% (inactive)
Cl,inactive,–
ClCc1ccccn1,inactive,–
Cc1cc(O)ccc1Cl,inactive,–
O=C(O)C(Cl)Cl,inactive,–
O=C(CCN1CC1)OCC(CO)(COC(=O)CCN1CC1)COC(=O)CCN1CC1,–,-20.6% (inactive)
Nc1ccc2ccccc2c1,inactive,–
Cl/C=C\CCl,–,4.4% (inactive)
CC(C)=CC1C(C(=O)OCc2cccc(Oc3ccccc3)c2)C1(C)C (stereo not given),inactive,–
CCN(CC)C(=O)C(C)Oc1cccc2ccccc12 (stereo not given),inactive,–
OCC(Br)CBr (stereo not given),–,5.14% (inactive)
O=[N+]([O-])c1c(Cl)c(Cl)c(Cl)c(Cl)c1Cl,inactive,–
Clc1ccccc1-c1nnc(-c2ccccc2Cl)nn1,inactive,–
Clc1ccc(C(c2ccc(Cl)cc2)C(Cl)(Cl)Cl)cc1,inactive,–

SMILES,Potency,"activity, negative = inhibition"
CC(=O)C1CCOC1=O (stereo not given),inactive,–
[Cl-].[Cl-].[Cl-].[Fe+3],inactive,–
CON(C)C(=O)Nc1ccc(Cl)cc1,–,-5.11% (inactive)
COc1cc(-c2ccc(N)c(OC)c2)ccc1N,inactive,–
NCCc1ccc(O)cc1,4.17 µM (active) and inactive,–
O=C(O)c1cc(Oc2ccc(C(F)(F)F)cc2Cl)ccc1[N+](=O)[O-],inactive,–
Cc1cccc(C)c1N,–,8.33% (inactive)
O=c1oc2ccccc2c(O)c1C(CC(O)c1ccc(-c2ccc(Br)cc2)cc1)c1ccccc1 (stereo not given),–,8.09% (inactive)
Fc1cc(Br)ccc1CBr,–,7.71% [at 28.5 µM] (inactive)
CCSC(=O)N1CCCCCC1,inactive,–
C=CC(=O)NC(C)(C)CC(C)=O,–,-16.7% (inactive)
CCOP(=S)(OCC)Oc1cnc2ccccc2n1,inactive,–
Nc1ccc([As](=O)(O)O)cc1,inactive,–
COC[C@H](C)N(C(=O)CCl)c1c(C)csc1C,–,18.8% (inactive)
CCc1cnc(C2=NC(C)(C(C)C)C(=O)N2)c(C(=O)O)c1 (stereo not given),inactive,–
Cc1ccc2c(c1N)C(=O)c1ccccc1C2=O,inactive,–
O=C(CCl)c1ccc(Cl)cc1Cl,–,-23.9% (inactive)
NC(=S)Nc1ccccc1,inactive,–
C[Si](Cn1cncn1)(c1ccc(F)cc1)c1ccc(F)cc1,inactive,–
CC(C)OC(=O)Nc1cccc(Cl)c1,–,2.16% (inactive)
